Screens from PubChem.
CendR NRP1 mod: NRP-1/CendR interaction modulation; O14786; FAM-RPARPAR peptide binding to NRP-1, fluorescence polarization; 0.85% of 360,000 active; inhibition, % at 25 µM; AID 602438;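 active means inhibition or corrected inhibition above about 18%, plus a signal ratio from 0.5 to 1.5, limit read from the data, passing the limit was not always enough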
VLA-4 inh: inhibition in a human VLA-4 binding assay | P13612 | VLA-4 expressing cells, ligand binding flow cytometry | inhibition, % (about 7 µM as worked out from the volumes in the protocol) | 0.2% of 330,000 active; in the data active means inhibition above about 50%
ATG4B inhibitor: inhibitors of human ATG4B cysteine protease; ATG4B cleavage of LC3-PLA2, NBD-HPC fluorescence, 1 h; inhibition, % at 8.33 µM; 0.51% of 340,000 active; AID 504462; in the data active means inhibition above about 40%
PKA-R2B activ: activates the human PKA-R2B holoenzyme complex; PKA-R2B holoenzyme dissociation, Cy5-IP20 fluorescence polarization; R2B truncated from residue 108, S112A mutant; 0% DMSO only, 100% 113 µM cGMP; activation, % at 11.4 µM; 0.079% of 340,000 active;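 active means activation above a cutoff set at the mean over all compounds plus 3 SD, cut at about 18% in these data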;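 further: higher means more holoenzyme dissociation and a rise in polarization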
PKA-R1A activ: PKA-R1A complex activation; PKA-R1A dissociation, Cy5-IP20 fluorescence polarization; scaled: DMSO 0%, 113 µM cGMP 100%; P00514+P68181; activation, % at 11.4 µM; 0.083% of 340,000 active;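 active means percent activation above the mean of all tested compounds plus 3 SD, cut at about 19% in these data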;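 further: higher means more PKAc released from R1A so a rise in polarization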
An asterisk follows results filed as active. An excerpt weighted towards active compounds, which were near 1.6% of everything screened.

For O=[N+]([O-])c1c(Cl)c(Cl)c(Cl)c(Cl)c1Cl the results were CendR NRP1 mod 7.5, ATG4B inhibitor 5.8, PKA-R2B activ -6.2 and PKA-R1A activ -9.2.
O=C1NC(=S)N(c2ccccc2)C(=O)/C1=C/c1ccco1 was read as CendR NRP1 mod -111.2, VLA-4 inh 7.7, ATG4B inhibitor 58.6*, PKA-R2B activ 12.0 and PKA-R1A activ -15.1.
For CNCC[C@@H](Oc1ccc(C(F)(F)F)cc1)c1ccccc1 the results were CendR NRP1 mod 5.0, VLA-4 inh -5.7, ATG4B inhibitor 8.6, PKA-R2B activ 12.6 and PKA-R1A activ -3.2.
`Cc1ccc(-c2cc(-c3ccccc3)cc(-c3ccccc3)[n+]2-c2ccccc2C(=O)O)cc1` gave CendR NRP1 mod 26.3*, VLA-4 inh 16.9, ATG4B inhibitor -2.9, PKA-R2B activ 6.6 and PKA-R1A activ 2.6.
`CCOC(=O)[C@]1(C#N)[C@@H]2C=CC(C(N)=O)=CN2[C@@H](C(N)=O)[C@@H]1c1ccc(F)cc1` gave CendR NRP1 mod 2.8, VLA-4 inh 2.8, ATG4B inhibitor 48.2*, PKA-R2B activ -3.7 and PKA-R1A activ -6.0.
`C[C@]12CC[C@H](O)CC1=CC(=O)C1C2CC[C@]2(C)C(=O)[C@H](O)CC12` (some centres not stated) gave CendR NRP1 mod 19.4*, VLA-4 inh -17.5, ATG4B inhibitor -3.6, PKA-R2B activ 5.6 and PKA-R1A activ -5.6.
`CCCNC(=O)N1[C@H]2CC[C@@H]1C(C(=O)OC)=C(c1ccc(F)cc1F)C2` gave CendR NRP1 mod 32.0*, VLA-4 inh 23.0, ATG4B inhibitor -15.8, PKA-R2B activ 0.2 and PKA-R1A activ 0.2.
`CN1CCC(O)(c2ccccc2)C2CCCC21` (configuration not stated) gave CendR NRP1 mod 2.1, VLA-4 inh 40.5, ATG4B inhibitor -11.1, PKA-R2B activ -0.8 and PKA-R1A activ -8.9.
Screening COC(=O)C1=C(c2ccc(Cl)c(C(F)(F)F)c2)C[C@@H]2CC[C@H]1N2C(=O)NCCCOC(C)C returned CendR NRP1 mod 1.9, VLA-4 inh 1.3, ATG4B inhibitor 0.6, PKA-R2B activ -2.4 and PKA-R1A activ -3.9.
Screening CCN(CC)c1ccc(N=Cc2c(O)n(-c3ccccc3)c(=O)[nH]c2=O)cc1 returned CendR NRP1 mod -57.5, VLA-4 inh -22.6, ATG4B inhibitor -3.8, PKA-R2B activ -14.2 and PKA-R1A activ -6.8.
`CN1C[C@H](CO)C=C2c3cccc4[nH]cc(c34)C[C@H]21` gave CendR NRP1 mod 45.9*, VLA-4 inh -8.4, ATG4B inhibitor 0.3, PKA-R2B activ -1.2 and PKA-R1A activ -8.8.
CN(C)c1ccc([N+](=O)[O-])c([N+](=O)[O-])c1 was read as CendR NRP1 mod 28.7*, ATG4B inhibitor 0.4, PKA-R2B activ -1.8 and PKA-R1A activ 0.7.
For Cc1ccccc1NC(=NCCCN1CC1)Nc1ccccc1C the results were CendR NRP1 mod 40.5*, ATG4B inhibitor 5.2, PKA-R2B activ 10.7 and PKA-R1A activ 7.7.
Screening CCCCC1(CN2CCCC2=O)C(=O)NC(=O)NC1=O returned CendR NRP1 mod 23.4*, VLA-4 inh 8.4, ATG4B inhibitor -6.8, PKA-R2B activ -4.3 and PKA-R1A activ -10.2.
`COC(=O)C1=C(c2ccc(F)cc2OCc2ccccc2)C[C@@H]2CC[C@H]1N2C(=O)N1CCCC1` gave CendR NRP1 mod 27.3*, VLA-4 inh 4.0, ATG4B inhibitor 5.0, PKA-R2B activ 4.0 and PKA-R1A activ 8.0.
For COC(=O)C1=C(c2ccc(C(C)=O)cc2)C[C@@H]2CC[C@H]1N2C(=O)NCc1ccc2c(c1)OCO2 the results were CendR NRP1 mod 21.2*, VLA-4 inh -14.7, ATG4B inhibitor -2.4, PKA-R2B activ -12.9 and PKA-R1A activ 4.0.
CCOC(=O)c1cccc(C2=C(CNC(=O)c3cccnc3)[C@H]3CC[C@@H](C2)N3Cc2ccccc2)c1 was read as CendR NRP1 mod -1.6, PKA-R2B activ 2.4 and PKA-R1A activ -4.0.
For CC12CC(O)C3C(CCC4=CC(=O)CCC43C)C1CCC2=O (configuration not stated) the results were CendR NRP1 mod 14.2, ATG4B inhibitor -2.2, PKA-R2B activ -3.3 and PKA-R1A activ 5.9.
Screening O=C1C=CC(=O)C2C1C1(Cl)C(Cl)=C(Cl)C2(Cl)C1(Cl)Cl (configuration not stated) returned CendR NRP1 mod 25.8*, ATG4B inhibitor 15.5, PKA-R2B activ 3.4 and PKA-R1A activ -17.2.
For COC(=O)[C@@]1(C#N)[C@@H]2C=CC(C(C)=O)=CN2[C@@H](C(N)=O)[C@@H]1c1ccc(F)cc1 the results were CendR NRP1 mod -7.6, VLA-4 inh 1.1, ATG4B inhibitor -7.5, PKA-R2B activ -6.2 and PKA-R1A activ -0.4.
Screening O=C(O)COc1ccc(Cl)cc1Cl returned CendR NRP1 mod 1.5, VLA-4 inh -2.2, ATG4B inhibitor 4.3, PKA-R2B activ -8.4 and PKA-R1A activ -4.0.
For COC(=O)C1=C(c2ccc(Cl)c(C(F)(F)F)c2)C[C@@H]2CC[C@H]1N2C(=O)NCCNC(C)=O the results were CendR NRP1 mod 23.5*, VLA-4 inh 12.4, ATG4B inhibitor -13.0, PKA-R2B activ -11.2 and PKA-R1A activ -4.1.
`CCCCCN1C(=O)c2ccccc2[C@@]2(C(=O)OCC)Cc3cc(OC)ccc3[C@@H]12` gave CendR NRP1 mod 9.3.
`CC(C)(C)C(=O)O[C@H]1CC[C@@]2(C)C(=CC(=O)C3C2CC[C@]2(C)C(=O)[C@H](O)CC32)C1` (some centres not stated) gave CendR NRP1 mod -6.6, VLA-4 inh -1.4, ATG4B inhibitor -8.7, PKA-R2B activ 6.4 and PKA-R1A activ 0.8.
For COc1ccc(-n2nnnc2C(CCc2ccccc2)N2CCC(n3c(=O)[nH]c4ccccc43)CC2)cc1 (configuration not stated) the results were CendR NRP1 mod 4.3.
For O=c1[nH]c2ccccc2n1C1CCN(C(CCc2ccccc2)c2nnnn2-c2ccc3c(c2)OCCO3)CC1 (configuration not stated) the results were CendR NRP1 mod 3.5.
For C[C@]12CCC3C(CC[C@H]4C[C@@H](O)CC[C@]34C)C1=CC[C@@H]2O (some centres not stated) the results were CendR NRP1 mod 2.6, PKA-R2B activ -3.9 and PKA-R1A activ -5.9.
For Nc1c(Br)cc2c3c(cccc13)-c1ccccc1-2 the results were ATG4B inhibitor -5.5.
Screening CC1=C[C@@H]2c3cccc4[nH]cc(c34)C[C@H]2N(C)C1 returned CendR NRP1 mod 44.2*, VLA-4 inh -20.9, ATG4B inhibitor -2.9, PKA-R2B activ -2.9 and PKA-R1A activ 1.2.
